NPR2 activator = human GC-B receptor activators, primary screen, HEK293 GC-B cells, cGMP TR-FRET, EC30 CNP. activation, % at 10 µM. Atrial natriuretic peptide receptor 2 (Homo sapiens), P20594. hit rate 0.11% among 370,000. AID 1920062, 2024. 0% at EC30 CNP, 100% saturating CNP;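 active = activation at 10 µM reaching about 35% in either raw or pattern-adjusted values, limit read from the data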
PLCg1 inh = PLC-gamma1 enzyme inhibitors, primary screen, biochemical, fluorescence, purified enzyme. 1-phosphatidylinositol 4,5-bisphosphate phosphodiesterase gamma-1 (Homo sapiens), P19174. fluorogenic substrate. inhibition, % at 12.2 µM. hit rate 0.84% among 370,000. AID 720700, 2013; in the data active = inhibition above about 9.5%
GC-A act = GC-A stimulated cGMP production enhancers – HEK293 GC-A cells, cGMP TR-FRET, EC30 ANP, primary screen; activation, % at 10 µM; hit rate 0.14% among 370,000; 0% at EC30 ANP, 100% saturating ANP; AID 1671463, 2021; Atrial natriuretic peptide receptor 1 (Homo sapiens), P16066; in the data active = activation above about 40%
PLC-beta3 inh = human PLC-beta3 inhibitors, primary screen, biochemical, fluorescence | 1-phosphatidylinositol 4,5-bisphosphate phosphodiesterase beta-3 (Homo sapiens), Q01970 | Purified PLC-beta3, fluorogenic substrate | inhibition, % at 12.2 µM | hit rate 0.18% among 370,000 | AID 720704, 2013
PLCgamma1 ctr = PLC-gamma1 enzyme inhibitors, counter-screen for PLC-beta3 inhibitor project, biochemical, fluorescence; shares compounds with PLCg1 inh; purified PLC-gamma1, fluorogenic substrate; inhibition, % at 12.3 µM; hit rate 3.1% among 3,300; in the data active = inhibition above about 9.5%
PLCbeta3 conf = PLC-beta3 inhibitor confirmation, biochemical, fluorescence, purified enzyme; shares compounds with PLCg1 inh; fluorogenic substrate fluorescence; inhibition, % at 12.3 µM; hit rate 1% among 3,300; AID 743261, 2014
Each line names hits and unclear results; the compound was inactive in the other large screens (follow-up assays come after a bar, where shown). Only some compounds are listed: those with a hit (about 1.2% of all), similar ones and a draw of the others. Cut-off read from the data, not from the text of the source, unless noted: active = inhibition above about 11%; inactive = the rest.

COc1cccc(C(=O)NCCS(=O)(=O)N2CCC3(CC2)OCCO3)c1	none
Cc1ccc(-c2noc(C3CCCN(C(=O)c4ccccc4Br)C3)n2)o1 (stereo not drawn)	none
Cc1cc(C)cc(N(CCC#N)C(=O)CSc2nc3ccccc3c(=O)[nH]2)c1	PLCg1 inh 9.8 | PLCgamma1 ctr inactive | PLCbeta3 conf inactive
Nc1nc(Nc2ccccc2F)nc(NCc2ccco2)c1[N+](=O)[O-]	PLCg1 inh 13 | PLCgamma1 ctr inactive | PLCbeta3 conf inactive
O=C(O)c1[nH]c2ccccc2c1C(c1cc(Cl)cc([N+](=O)[O-])c1O)c1c(C(=O)O)[nH]c2ccccc12	PLCg1 inh 16 | PLCgamma1 ctr 31 | PLCbeta3 conf inactive
O=C(CCC1CCCN(C(=O)c2cncs2)C1)NCc1ccc(F)c(F)c1 (stereo not drawn)	PLCg1 inh 10 | PLCgamma1 ctr inactive | PLCbeta3 conf inactive
CCCCCCOc1ccc(/C(N)=N/O)cc1	PLCg1 inh 11.6 | PLCgamma1 ctr inactive | PLCbeta3 conf inactive
CC(C)(C)C1CCC(OCC(O)CN2CCN(Cc3ccccc3)CC2)CC1 (stereo not drawn)	none
CSc1nnc(-c2cc(C)on2)n1-c1ccccc1	PLCg1 inh 11 | PLCgamma1 ctr inactive | PLCbeta3 conf inactive
C[C@@H]1CN([C@@H](C)CO)S(=O)(=O)c2ccc(Br)cc2O[C@H]1CN(C)C(=O)c1ccccc1F	none
O=C(O)c1[nH]c2ccccc2c1C(c1ccccc1)c1c(C(=O)O)[nH]c2ccccc12	none
CCc1nnc(NS(=O)(=O)c2ccc(NC(=S)NC(=O)c3ccc(F)cc3)cc2)s1	none
CCCNC(=O)C1(O)c2cc(Br)ccc2NC(=O)N1c1ccc(Cl)cc1 (stereo not drawn)	none
O=C(CCc1ccccc1)Oc1ccccc1[N+](=O)[O-]	PLCg1 inh 13 | PLCgamma1 ctr inactive | PLCbeta3 conf inactive
COC(=O)C1CCCN1C(=O)COc1ccc(Br)cc1Cl (stereo not drawn)	PLCg1 inh 14.1 | PLCgamma1 ctr inactive | PLCbeta3 conf inactive
Cc1cccc(-c2noc(C(C)NC(=O)c3ccco3)n2)c1 (stereo not drawn)	PLCg1 inh 13 | PLCgamma1 ctr inactive | PLCbeta3 conf inactive
O=C1CC(SCCO)C(=O)N1c1ccc(Oc2ccccc2)cc1 (stereo not drawn)	PLCg1 inh 14.6 | PLCgamma1 ctr inactive | PLCbeta3 conf inactive
COC(=O)c1ccc(C(=O)OC)c(NC(=S)N2CCCC(CO)C2)c1 (stereo not drawn)	none
Cc1cccc(-n2ncc3c(N)ncnc32)c1	PLCg1 inh 10, PLC-beta3 inh 12 | PLCgamma1 ctr inactive | PLCbeta3 conf inactive
c1ccc(Cn2ncc3ccccc32)cc1	PLCg1 inh 15 | PLCgamma1 ctr inactive | PLCbeta3 conf inactive
O=C(CCc1nnc2ccc(N3CCCC3)nn12)Nc1ccc(F)cc1F	none
Cc1ccccc1OCCCc1c(C)n[nH]c1C	PLCg1 inh 9.8 | PLCgamma1 ctr inactive | PLCbeta3 conf inactive
COc1ccc(NC(=O)CSc2nnc(C)s2)cc1S(=O)(=O)N1CCOCC1	none
CC1=NN(c2ccccc2)C(=O)/C1=C/c1cccc(C)c1	none
CCOC(=O)C1CCCN(C(=O)c2cccc(S(=O)(=O)N(C)c3ccc(OC)cc3)c2)C1 (stereo not drawn)	none
O=c1c2ccccc2c(=O)n2n1Cc1ccccc1C2	none
O=C(CC1SCCNC1=O)Nc1cc(Cl)cc(Cl)c1 (stereo not drawn)	PLC-beta3 inh 12 | PLCgamma1 ctr inactive | PLCbeta3 conf inactive
COc1ccc(NC(=O)NC2(C)CCS(=O)(=O)C2)cc1 (stereo not drawn)	PLCg1 inh 12 | PLCgamma1 ctr inactive | PLCbeta3 conf inactive
COc1ccc(N2CCN(c3oc(COc4ccccc4)nc3C#N)CC2)cc1	none
Cc1ccc(C(C)C)c(OCCNCc2ccccc2)c1	none
O=C(Nc1cc(C(F)(F)F)ccc1N1CCOCC1)c1ccccc1F	none
